Screening data from PubChem BioAssay.
In the library only some 0.83% were active in any assay of this set; here they are far more common.
S1P4 antagonist = blocks the human S1P4 receptor; AID 1510; inhibition, % at 4.98 µM; O95977; actives 0.26% (n = 220,000); S1P4-expressing cells, antagonist mode, reporter read-out; in the data active = inhibition above about 29%
S1P4 ag = agonists of human S1P4 receptor; O95977; S1P4-expressing cell line, agonist reporter assay; activation, % at 4.98 µM; actives 0.35% (n = 220,000); AID 1509; in the data active = activation above about 11%
S1P3 antagonist = blocks the human S1P3 receptor. Q99500. CHO S1P3 NFAT-BLA reporter, FRET fluorescence, antagonist mode. inhibition, % at 4.98 µM. actives 0.27% (n = 170,000). AID 485;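 active = inhibition above the plate cutoff, the mean inhibition of test wells on that plate plus 3 SD, cut at about 28% in these data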;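 note: cells challenged with S1P at its EC80 of 0.8 µM; blue over green emission ratio from cleaved BLA substrate after 4 h stimulation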
Target sequence (Q99500 whole entry, looked up): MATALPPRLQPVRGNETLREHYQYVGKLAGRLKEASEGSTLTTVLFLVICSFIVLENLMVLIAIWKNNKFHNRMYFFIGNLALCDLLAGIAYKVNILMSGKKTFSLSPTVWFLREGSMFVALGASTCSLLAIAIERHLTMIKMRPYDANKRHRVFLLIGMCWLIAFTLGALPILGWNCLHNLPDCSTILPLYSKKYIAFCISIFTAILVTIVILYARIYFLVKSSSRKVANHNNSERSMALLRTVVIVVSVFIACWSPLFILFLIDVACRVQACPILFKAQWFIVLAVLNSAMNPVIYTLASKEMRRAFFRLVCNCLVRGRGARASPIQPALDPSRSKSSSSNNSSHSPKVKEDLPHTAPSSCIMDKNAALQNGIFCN
Hsp70 act = transcriptional activators of Hsp70; HeLa Hsp70 promoter luciferase reporter, luminescence; scaled: vehicle 0, proteasome-inhibitor control 100%; activation, % at 10 µM; actives 0.04% (n = 200,000);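 active = activation above the mean across all tested compounds plus 3 SD, cutoff set per campaign, cut at about 5.5% in these data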
Pf gametocyte = kills late stage P. falciparum gametocytes. actives 0.065% (n = 150,000). P. falciparum stage V gametocytes, ATP luminescence, 24 h. AID 743093. inhibition, % at 10.9 µM;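 active = inhibition above the mean plus 3 SD of compounds within the control limits, set per campaign, cut at about 38% in these data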
S1P4 antag cf = human S1P4 antagonism, confirmation; actives 71% (n = 520); S1P4-expressing cell line, antagonist mode, reporter read-out; shares compounds with S1P4 antagonist; inhibition, % at 4.98 µM; in the data active = inhibition above about 30%
S1P1 antagonist = counter-screen for S1P4 antagonists: antagonists of human S1P1; shares compounds with S1P4 antagonist; cell-based S1P1 antagonist counterscreen, inhibition; inhibition, % at 4.98 µM; actives 37% (n = 520); in the data active = inhibition above about 40%;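 note: receptor stimulated with S1P near its EC80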
Hits are given with their value.

CN1/C(=C/C(=O)c2nc(S(C)(=O)=O)ncc2Cl)C(C)(C)c2ccccc21 was read as S1P4 antagonist 65, S1P4 ag inactive, S1P3 antagonist inactive, Hsp70 act inactive, S1P4 antag cf 111 and S1P1 antagonist inactive.
For O=C(COC(=O)c1ccccc1O)Nc1ccc(S(=O)(=O)N2CCCCC2)cc1 the results were S1P4 antagonist inactive, S1P4 ag inactive, S1P3 antagonist inactive, Hsp70 act inactive and Pf gametocyte inactive.
Cc1cc([N+](=O)[O-])ccc1NC(=O)CN1C2CCC1CC(NC(=O)NC13CC4CC(CC(C4)C1)C3)C2 (configuration not stated) was read as S1P4 antagonist inactive, S1P4 ag inactive, S1P3 antagonist inactive and Hsp70 act inactive.
O=C1/C(=C/Nc2ccc3c(c2)OCO3)CCc2ccccc21 was read as S1P4 antagonist 30.7, S1P4 ag inactive, S1P3 antagonist inactive, Hsp70 act inactive, S1P4 antag cf inactive and S1P1 antagonist 74.2.
Screening C=CCN1C(=O)C(CC(=O)NCC)SC1=Nc1ccccc1CC (configuration not stated) returned Pf gametocyte inactive.
O=S(=O)(c1ccc(Br)c2nsnc12)N1CCOCC1 was read as S1P4 antagonist 79, S1P4 ag inactive, S1P3 antagonist inactive, Hsp70 act inactive, Pf gametocyte inactive, S1P4 antag cf 39 and S1P1 antagonist inactive.
For COc1ccc(-c2cc(C(=O)Nc3cc(S(=O)(=O)N4CCOCC4)ccc3N3CCOCC3)c3ccccc3n2)cc1 the results were S1P4 antagonist inactive, S1P4 ag inactive, S1P3 antagonist inactive and Hsp70 act inactive.
For CC(=O)Oc1ccc(/C(C)=N\N2CCN(Cc3ccc(Cl)cc3)CC2)cc1 the results were Pf gametocyte inactive.
CCc1cccc(C)c1NC(=S)NCC(c1cccnc1)N1CCOCC1 (configuration not stated) was read as S1P4 antagonist inactive, S1P4 ag inactive, S1P3 antagonist inactive and Hsp70 act inactive.
For CC(C)C[C@H](NC(=O)c1[nH]cnc1C(=O)N[C@@H](Cc1ccccc1)C(=O)OCc1ccccc1)C(=O)OCc1ccccc1 the results were Pf gametocyte inactive.
For Cc1cc(C)c(C(=O)Nc2ccc(Br)c(C(F)(F)F)c2)c(C)c1 the results were S1P4 antagonist 29, S1P4 ag inactive, S1P3 antagonist inactive, Hsp70 act inactive, S1P4 antag cf 53 and S1P1 antagonist inactive.
Screening CN1c2ccccc2Oc2nnc(N3CCN(Cc4ccccc4)CC3)cc21 returned S1P4 antagonist 32.6, S1P4 ag inactive, S1P3 antagonist inactive, Hsp70 act inactive, S1P4 antag cf inactive and S1P1 antagonist inactive.
Screening CSc1ccccc1NC(=O)C(=O)c1c[nH]c2ccccc12 returned S1P4 antagonist 45, S1P4 ag inactive, S1P3 antagonist inactive, Hsp70 act inactive, Pf gametocyte inactive, S1P4 antag cf inactive and S1P1 antagonist 47.
`COc1ccc(/C=C(/C(=O)c2ccc(Cl)cc2Cl)n2cncn2)cc1` gave S1P4 antagonist 37.1, S1P4 ag inactive, Hsp70 act inactive, S1P4 antag cf inactive and S1P1 antagonist inactive.
Screening COc1ccccc1NC(=O)c1cc2ccc(O)cc2o/c1=N\O returned S1P4 antagonist inactive, S1P4 ag inactive, S1P3 antagonist inactive and Hsp70 act inactive.
Screening COc1ccc(C2=NN(C(=O)CN3CCCCC3)C(c3ccc(OC)cc3)C2)cc1 (configuration not stated) returned S1P4 antagonist inactive, S1P4 ag inactive, S1P3 antagonist inactive and Pf gametocyte inactive.
`C=CCn1c(SCC(=O)c2c(N)n(CCC)c(=O)n(C)c2=O)nnc1-c1ccncc1` gave S1P4 antagonist inactive, S1P4 ag inactive, S1P3 antagonist inactive and Hsp70 act inactive.
`O=C(/C=C/c1ccccc1O)c1ccco1` gave Pf gametocyte inactive.
Screening c1ccc(-c2nnc(CN3CCN(C(c4ccccc4)c4ccccc4)CC3)o2)cc1 returned S1P4 antagonist 68.1, S1P4 ag inactive, S1P3 antagonist inactive, Hsp70 act inactive, S1P4 antag cf inactive and S1P1 antagonist inactive.
For O=C(Nc1nc2cc3c(cc2s1)OCO3)c1ccco1 the results were S1P4 antagonist inactive, S1P4 ag inactive, S1P3 antagonist inactive and Pf gametocyte inactive.
Screening Cc1onc(-c2ccccc2Cl)c1C(=O)OCn1nnc2ccccc2c1=O returned S1P4 antagonist 29.8, S1P4 ag inactive, S1P3 antagonist inactive, Hsp70 act inactive, S1P4 antag cf inactive and S1P1 antagonist inactive.
Screening CCCN(CCC)S(=O)(=O)c1ccc(Cl)c([N+](=O)[O-])c1 returned S1P4 antagonist 52.0, S1P4 ag inactive, S1P3 antagonist inactive, Hsp70 act inactive, Pf gametocyte inactive, S1P4 antag cf 100.3 and S1P1 antagonist inactive.
O=C(Nc1ccccc1)Nc1cc(Cl)cc(Cl)c1 was read as S1P4 antagonist inactive, S1P4 ag inactive and Hsp70 act inactive.
For CCOc1ccc(Oc2c(/C=N/NC(N)=O)c(C)nn2-c2ccccc2)cc1 the results were S1P4 antagonist inactive, S1P4 ag inactive, S1P3 antagonist inactive, Hsp70 act inactive and Pf gametocyte inactive.
For CN(C)c1ccnc(NCc2ccccc2)c1C#N the results were S1P4 antagonist inactive, S1P4 ag inactive, S1P3 antagonist inactive, Hsp70 act inactive and Pf gametocyte inactive.
`Cc1ccc(NN2C(=O)C=C(c3ccc(Cl)cc3)C2=O)cc1` gave S1P4 antagonist 31.2, S1P4 ag inactive, Hsp70 act inactive, Pf gametocyte inactive, S1P4 antag cf 91.8 and S1P1 antagonist inactive.
`O=C(CCCn1cnc([N+](=O)[O-])n1)Nc1cccc2ccccc12` gave S1P4 antagonist 111.7, S1P4 ag inactive, S1P3 antagonist inactive, Hsp70 act inactive, Pf gametocyte inactive, S1P4 antag cf inactive and S1P1 antagonist inactive.
Cc1cc(N(C)C)c(C#N)c(NCc2ccccc2)n1 was read as S1P4 antagonist 34.6, S1P4 ag inactive, S1P3 antagonist inactive, Hsp70 act inactive, Pf gametocyte inactive, S1P4 antag cf inactive and S1P1 antagonist inactive.
Cc1ccc(NC(=O)CCn2c(=O)[nH]c3ccsc3c2=O)cc1 was read as S1P4 antagonist inactive, S1P4 ag inactive, S1P3 antagonist inactive, Hsp70 act inactive and Pf gametocyte inactive.
`COc1ccc(CCNC(=O)C2CCN(Cc3nc(-c4cccc(Cl)c4)oc3C)CC2)cc1OC` gave S1P4 antagonist 30, S1P4 ag inactive, S1P3 antagonist inactive, Hsp70 act inactive, S1P4 antag cf inactive and S1P1 antagonist inactive.
Screening CCOC(=O)Cn1nc(C)c(NC(=O)COc2ccc([N+](=O)[O-])c(C)c2)c1C returned S1P4 antagonist 40, S1P4 ag inactive, S1P3 antagonist inactive, Hsp70 act inactive, Pf gametocyte inactive, S1P4 antag cf inactive and S1P1 antagonist inactive.
For CC(C)CC(=O)/C(=C\c1ccc(Cl)cc1Cl)n1cncn1 the results were S1P4 antagonist 52.6, S1P4 ag inactive, S1P3 antagonist inactive, Hsp70 act inactive, S1P4 antag cf 119.3 and S1P1 antagonist 95.8.
